Test results from PubChem BioAssay (NCI).
The panel holds about 83,000 compounds, 20% with a hit somewhere; the sample as a whole holds those more often.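 Note: values are percent growth. 100 is the growth of untreated cells, values between 100 and 0 indicate rising inhibition; between -100 and 0 indicates cell death.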 Calls of active or inactive are those of the source. Rule for the calls: active = growth percent below 10; inactive = the rest.

What was measured:
Assay in all cases: NCI-60 one-dose screen, 48 h (100 = growth as untreated, 0 = no growth, -100 = all killed)
Details in all cases: 10 µM unless noted
NCI-H23 lung = test system: NCI-H23 lung
NCI-H226 lung = test system: NCI-H226 lung
NCI-H322M lung = test system: NCI-H322M lung
HOP-62 NSCLC = test system: HOP-62 NSCLC
NCI-H460 lung = test system: NCI-H460 lung
HOP-92 NSCLC = test system: HOP-92 NSCLC
NCI-H522 lung = test system: NCI-H522 lung
A549/ATCC NSCLC = test system: A549/ATCC NSCLC
786-0 renal = test system: 786-0 renal
COLO 205 colon = test system: COLO 205 colon

Measured: growth

COc1cc2c(c(OC)c1OC)CCC(c1cccc(C(=O)Nc3ccccc3Br)c1)O2 (stereo not given)
inactive: NCI-H23 lung 97.2% | NCI-H226 lung 92.3% | NCI-H322M lung 94.9% | HOP-62 NSCLC 92.3% | NCI-H460 lung 104% | HOP-92 NSCLC 66.3% | NCI-H522 lung 80.1% | A549/ATCC NSCLC 81.2% | 786-0 renal 76.2% | COLO 205 colon 90.5%

C#Cc1c(I)n(C2OC(CO[Si](C)(C)C(C)(C)C)C3OC(C)(C)OC32)c(=O)[nH]c1=O (stereo not given)
active: HOP-92 NSCLC -80.9% | COLO 205 colon -88.2%
inactive: NCI-H23 lung 85.7% | NCI-H226 lung 98.1% | NCI-H322M lung 113% | HOP-62 NSCLC 97% | NCI-H460 lung 114% | NCI-H522 lung 101% | A549/ATCC NSCLC 92.6% | 786-0 renal 93.9%

O=C(/C=C/c1ccc(Cl)cc1)c1ccc(Nc2ccnc3cc(Cl)ccc23)cc1
inactive: NCI-H23 lung 71.1% | NCI-H226 lung 111% | NCI-H322M lung 89.6% | HOP-62 NSCLC 72.2% | NCI-H460 lung 133% | HOP-92 NSCLC 15.2% | NCI-H522 lung 88.3% | A549/ATCC NSCLC 62.7% | 786-0 renal 62.8% | COLO 205 colon 107%

CCCCCCC/C=N/NC(=O)c1ccc(-n2cc(-c3ccccc3)nn2)cc1
inactive: NCI-H23 lung 87.6% | NCI-H226 lung 85.2% | NCI-H322M lung 86.3% | HOP-62 NSCLC 95.8% | NCI-H460 lung 98.4% | HOP-92 NSCLC 87.1% | NCI-H522 lung 79.9% | A549/ATCC NSCLC 96% | 786-0 renal 92.2% | COLO 205 colon 110%

COc1ccc2c(O)cc3c(c2c1)[C@H](CCl)CN3C(=O)c1cc2cc(NC(=O)CCN3CCOCC3)ccc2[se]1
inactive: HOP-92 NSCLC 94.8%
active: NCI-H23 lung -50.7% | NCI-H226 lung -12.5% | NCI-H322M lung -87.8% | HOP-62 NSCLC -79.7% | NCI-H460 lung -7.37% | NCI-H522 lung -82.5% | A549/ATCC NSCLC -29.5% | 786-0 renal -59.8% | COLO 205 colon -78.2%

Cn1cc(-c2csc(-c3cn(C)c4ccc(F)cc34)n2)c2cnccc21
inactive: NCI-H23 lung 75.7% | NCI-H226 lung 68.5% | NCI-H322M lung 21.9% | HOP-92 NSCLC 70.8%
active: HOP-62 NSCLC -70.9% | NCI-H460 lung -73.8% | NCI-H522 lung -76% | A549/ATCC NSCLC 1.42% | 786-0 renal -91.6% | COLO 205 colon -80.1%

COc1cc(C(=O)c2c(-c3ccccc3)oc3ccccc23)cc(OC)c1O
inactive: NCI-H23 lung 43.2% | NCI-H226 lung 52.8% | NCI-H322M lung 53.4% | HOP-62 NSCLC 38.2% | NCI-H460 lung 13.9% | HOP-92 NSCLC 55.4% | NCI-H522 lung 40.2% | A549/ATCC NSCLC 47.3% | 786-0 renal 35.6% | COLO 205 colon 123%

C/C(=C(\c1ccc(OCCCN(C)C)cc1)c1ccc(OC(=O)Cc2ccccc2)cc1)c1ccc(Cl)cc1
inactive: NCI-H23 lung 84.6% | NCI-H226 lung 100% | NCI-H322M lung 86.8% | HOP-62 NSCLC 78.9% | NCI-H460 lung 40.8% | HOP-92 NSCLC 51.8% | NCI-H522 lung 67.2% | A549/ATCC NSCLC 63.3% | 786-0 renal 68.3% | COLO 205 colon 50.6%

C=C(C[n+]1ccccc1)[C@@H]1CC[C@]2(C(=O)OC)CC[C@]3(C)[C@H](CC[C@@H]4[C@@]5(C)CCC(=O)C(C)(C)[C@@H]5CC[C@]43C)[C@@H]12
inactive: NCI-H23 lung 87.9% | NCI-H226 lung 90.3% | NCI-H322M lung 96.3% | HOP-62 NSCLC 103% | NCI-H460 lung 98.3% | HOP-92 NSCLC 67.4% | NCI-H522 lung 55.5% | A549/ATCC NSCLC 93.3% | 786-0 renal 101% | COLO 205 colon 56.1%

O=CN1N=C(c2cccc(Nc3ccncc3)c2)CC1c1ccc2c(c1)OCO2 (stereo not given)
inactive: NCI-H23 lung 89.7% | NCI-H226 lung 85.7% | NCI-H322M lung 99.4% | HOP-62 NSCLC 80.2% | NCI-H460 lung 105% | HOP-92 NSCLC 73.4% | NCI-H522 lung 83.3% | A549/ATCC NSCLC 83.8% | 786-0 renal 95.3% | COLO 205 colon 113%

O=C(/C=C/C12c3ccccc3C(c3ccccc31)C1C(=O)NC(=O)C12)c1cccs1 (stereo not given)
inactive: NCI-H23 lung 37.4% | NCI-H226 lung 73.4% | NCI-H322M lung 31.9% | HOP-62 NSCLC 41.3% | NCI-H460 lung 17.3% | HOP-92 NSCLC 37.1% | NCI-H522 lung 28% | A549/ATCC NSCLC 43.5% | 786-0 renal 43.4% | COLO 205 colon 44%

CCOC(=O)C1=C(c2ccccc2)N=C2N(c3ccccc3)N=C(C(C)=O)N2C1c1ccc(Br)cc1 (stereo not given)
inactive: NCI-H23 lung 94.3% | NCI-H226 lung 96.1% | NCI-H322M lung 95.3% | HOP-62 NSCLC 103% | NCI-H460 lung 98% | HOP-92 NSCLC 89.5% | NCI-H522 lung 95.3% | A549/ATCC NSCLC 91.2% | 786-0 renal 100% | COLO 205 colon 124%

C=C(c1ccc(C(=O)O)c(F)c1)c1cc2c(cc1C)C(C)(C)C=CC2(C)C
inactive: NCI-H23 lung 76.2% | NCI-H226 lung 65.5% | NCI-H322M lung 90.7% | HOP-62 NSCLC 70% | NCI-H460 lung 82.1% | HOP-92 NSCLC 62.4% | NCI-H522 lung 61.5% | A549/ATCC NSCLC 38.1% | 786-0 renal 89.2% | COLO 205 colon 107%

N#C/C(=C\c1cccc2cnccc12)N1N=NC2C=CC=CC21 (stereo not given)
active: HOP-92 NSCLC -14.6%
inactive: NCI-H23 lung 48.5% | NCI-H226 lung 68.7% | NCI-H322M lung 67.2% | HOP-62 NSCLC 79.9% | NCI-H460 lung 40.8% | NCI-H522 lung 14.1% | A549/ATCC NSCLC 64.2% | 786-0 renal 53.1% | COLO 205 colon 47.4%

COc1cc2c(cc1OC)CC[N+](CCC[N+](C)(C)C)=C2
inactive: NCI-H23 lung 106% | NCI-H226 lung 104% | NCI-H322M lung 88.6% | HOP-62 NSCLC 84% | NCI-H460 lung 109% | HOP-92 NSCLC 96.1% | NCI-H522 lung 80.3% | A549/ATCC NSCLC 97.4% | 786-0 renal 96.2% | COLO 205 colon 108%

C=C(C)[C@@H]1CC[C@]2(COC(=O)c3cccnc3)CC[C@]3(C)[C@H](CC[C@@H]4[C@@]5(C)CCCN(C(=O)c6cccnc6)C(C)(C)[C@@H]5CC[C@]43C)[C@@H]12
inactive: NCI-H23 lung 42.6% | NCI-H226 lung 42.1% | NCI-H322M lung 65.6% | HOP-62 NSCLC 61% | NCI-H460 lung 17.7% | HOP-92 NSCLC 32.9% | NCI-H522 lung 34.3% | A549/ATCC NSCLC 29.3% | 786-0 renal 45.1% | COLO 205 colon 27.9%

CCCCCCCC/C=C\CCCCCCCCOc1ccc(CC(=O)NCC[N+]2(C)CCCC2)cc1
inactive: NCI-H23 lung 58.7% | NCI-H226 lung 66.4% | NCI-H322M lung 88.5% | HOP-62 NSCLC 22.5% | NCI-H460 lung 25.3% | HOP-92 NSCLC 57.4% | NCI-H522 lung 48.7% | A549/ATCC NSCLC 73.7% | 786-0 renal 48.6%
active: COLO 205 colon -74.1%

O=C(Nc1ncc(Cc2cc(C(F)(F)F)ccc2Cl)s1)C(=S)N1CCOCC1
inactive: NCI-H23 lung 89.8% | NCI-H226 lung 88.3% | NCI-H322M lung 94.6% | HOP-62 NSCLC 93% | NCI-H460 lung 100% | HOP-92 NSCLC 70.4% | NCI-H522 lung 74.7% | A549/ATCC NSCLC 93.8% | 786-0 renal 94.6% | COLO 205 colon 96.4%

C=CCn1c(SCC(=O)Nc2ccc(C(=O)/C=C/c3ccc(Cl)cc3)cc2)nnc1-c1ccc(Cl)c(Cl)c1
inactive: NCI-H23 lung 85% | NCI-H226 lung 85.7% | NCI-H322M lung 83.4% | HOP-62 NSCLC 84.3% | NCI-H460 lung 90.2% | HOP-92 NSCLC 70.2% | NCI-H522 lung 66.5% | A549/ATCC NSCLC 67.4% | 786-0 renal 82.9% | COLO 205 colon 100%

CCOC(=O)CC1CSC(N/N=C(/C)c2cccc(C(F)(F)F)c2)=N1 (stereo not given)
inactive: NCI-H23 lung 103% | NCI-H226 lung 99.6% | NCI-H322M lung 89.6% | HOP-62 NSCLC 97% | NCI-H460 lung 110% | HOP-92 NSCLC 100% | NCI-H522 lung 82.2% | A549/ATCC NSCLC 87.7% | 786-0 renal 97% | COLO 205 colon 107%

COc1cccc(C(=O)Nc2cccc(NC(=O)c3ccccn3)c2)c1
inactive: NCI-H23 lung 93.7% | NCI-H226 lung 112% | NCI-H322M lung 98.1% | HOP-62 NSCLC 102% | NCI-H460 lung 114% | HOP-92 NSCLC 115% | NCI-H522 lung 89.8% | A549/ATCC NSCLC 97.5% | 786-0 renal 85.6% | COLO 205 colon 120%

CC(C)(C)n1cc(-c2ccnc(NCCNS(=O)(=O)c3ccc(C(F)(F)F)cc3)c2)c(-c2ccccc2)n1
inactive: NCI-H23 lung 83% | NCI-H226 lung 89.4% | NCI-H322M lung 99.5% | HOP-62 NSCLC 97.8% | NCI-H460 lung 93.8% | NCI-H522 lung 85.9% | A549/ATCC NSCLC 78.2% | 786-0 renal 80.5% | COLO 205 colon 87.3%
active: HOP-92 NSCLC 3.62%

Cc1c(C(=O)C(SC(=S)N2CCOCC2)SC(=S)N2CCOCC2)nnn1-c1ccc([N+](=O)[O-])cc1
inactive: NCI-H23 lung 108% | NCI-H226 lung 89.4% | NCI-H322M lung 98.7% | HOP-62 NSCLC 94.5% | NCI-H460 lung 98.8% | HOP-92 NSCLC 92.9% | NCI-H522 lung 80.3% | A549/ATCC NSCLC 96.5% | 786-0 renal 98.6% | COLO 205 colon 86.5%

O=C(O)COc1ccc(F)cc1
inactive: NCI-H23 lung 96.8% | NCI-H226 lung 105% | NCI-H322M lung 99.6% | HOP-62 NSCLC 98.7% | NCI-H460 lung 113% | HOP-92 NSCLC 102% | NCI-H522 lung 93.8% | A549/ATCC NSCLC 99.6% | 786-0 renal 102% | COLO 205 colon 116%

CN(C)c1ccc(/C=C/C2=[N+](C)c3ccccc3C2(C)C)cc1
active: NCI-H23 lung 5.41% | HOP-92 NSCLC -19.9% | COLO 205 colon -76.2%
inactive: NCI-H226 lung 29.4% | NCI-H322M lung 28.7% | HOP-62 NSCLC 28.7% | NCI-H460 lung 20% | NCI-H522 lung 18.5% | A549/ATCC NSCLC 15.3% | 786-0 renal 25%

COc1ccc(-c2csc(NC(=O)CSc3nc(C)cc(=O)[nH]3)n2)cc1
inactive: NCI-H23 lung 91.1% | NCI-H226 lung 111% | NCI-H322M lung 106% | HOP-62 NSCLC 118% | NCI-H460 lung 107% | HOP-92 NSCLC 95.5% | NCI-H522 lung 86.7% | A549/ATCC NSCLC 104% | 786-0 renal 102% | COLO 205 colon 116%
